The results in this text go back to the supplement of paper PMC9023506.

SMILES strings stand for the structures. Where a name gives a salt, the structure may show the parent alone.

The test system of this assay is Danio rerio larvae (5 dpf). The assay is described as follows: startle response to 20-s acoustic pulses, difference vs DMSO (percentage points (treated minus DMSO)); higher = more of the behaviour than the DMSO vehicle control. Conditions: 10 µM; exposure time: 3 h pre-incubation + 3 h imaging. The protocol:
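5-dpf wild-type zebrafish larvae were imaged in 96-well plates. They were treated with 190 Tocris FDA-approved drugs at 10 µM (1 µl/ml DMSO) for 3 h before and 3 h during imaging at 28.5 °C, 48 larvae per drug. Automated image analysis gave % time moving and optomotor responses. Values are drug group mean minus DMSO vehicle mean (n=844), in percentage points, for 10 behaviours.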
On to `O=C(O[C@@H]1C[C@@H]2C[C@H]3C[C@H](C1)N2CC3=O)c1c[nH]c2ccccc12` [Dolasetron mesylate], for which the “startle response to 20-s acoustic pulses” value stood at 2.42.

For the compound `CCCCNc1cc(C(=O)O)cc(S(N)(=O)=O)c1Oc1ccccc1` [Bumetanide], the “startle response to 20-s acoustic pulses” value came to 3.98.

In the case of `CN(C)CCC[C@@]1(c2ccc(F)cc2)OCc2cc(C#N)ccc21` [Escitalopram oxalate], the “startle response to 20-s acoustic pulses” value was -6.28.

On to `C[C@]12CC[C@@H]3c4ccc(O)cc4C[C@@H](CCCCCCCCC[S+]([O-])CCCC(F)(F)C(F)(F)F)[C@H]3[C@@H]1CC[C@@H]2O` (stereo not given in full), for which the “startle response to 20-s acoustic pulses” value was 0.769.

Take `COc1ccc([C@@H]2Sc3ccccc3N(CCN(C)C)C(=O)[C@@H]2OC(C)=O)cc1` [Diltiazem hydrochloride]: the “startle response to 20-s acoustic pulses” value turned out to be 0.061.

In the case of `Cc1cccc(CN2CCN(C(c3ccccc3)c3ccc(Cl)cc3)CC2)c1` (stereo not given) [Meclizine dihydrochloride], the “startle response to 20-s acoustic pulses” value was -8.16.

`Cc1ccc(N(CC2=NCCN2)c2cccc(O)c2)cc1` [Phentolamine Mesylate]: the “startle response to 20-s acoustic pulses” value is -1.56.

On to `CCOC(=O)c1ncn2c1CN(C)C(=O)c1cc(F)ccc1-2` [Flumazenil], for which the “startle response to 20-s acoustic pulses” value is -1.57.

For the compound `CC(C)(C#N)c1cc(Cn2cncn2)cc(C(C)(C)C#N)c1` [Anastrozole], the “startle response to 20-s acoustic pulses” value was -0.38.

On to `COc1ccccc1OCC(O)CN1CCN(CC(=O)Nc2c(C)cccc2C)CC1` (stereo not given) [Ranolazine dihydrochloride], for which the “startle response to 20-s acoustic pulses” value came to 2.42.

Turning to `C[C@H](Cc1cc2c(c(C(N)=O)c1)N(CCCO)CC2)NCCOc1ccccc1OCC(F)(F)F` [Silodosin], the “startle response to 20-s acoustic pulses” value came to 2.96.

Consider `CNS(=O)(=O)Cc1ccc2[nH]cc(CCN(C)C)c2c1` [Sumatriptan succinate], for which the “startle response to 20-s acoustic pulses” value amounted to 3.19.

As to `COc1cc2nc(N3CCN(C(=O)C4COc5ccccc5O4)CC3)nc(N)c2cc1OC` (stereo not given) [Doxazosin mesylate], the “startle response to 20-s acoustic pulses” value came to 7.2.

Consider `C[C@]12CCC(=O)C=C1CC[C@@H]1[C@@H]2[C@@H](O)C[C@@]2(C)[C@H]1CC[C@]2(O)C(=O)CO` [Hydrocortisone], for which the “startle response to 20-s acoustic pulses” value stood at 0.897.

Regarding `O=C(c1ccc(OCCN2CCCCC2)cc1)c1c(-c2ccc(O)cc2)sc2cc(O)ccc12` [Raloxifene hydrochloride], the “startle response to 20-s acoustic pulses” value stood at 1.88.

Take `CCOc1ccccc1OCCN[C@H](C)Cc1ccc(OC)c(S(N)(=O)=O)c1` [Tamsulosin hydrochloride]: the “startle response to 20-s acoustic pulses” value stood at 3.87.

For the compound `CN(C)CCc1c[nH]c2ccc(C[C@H]3COC(=O)N3)cc12` [Zolmitriptan], the “startle response to 20-s acoustic pulses” value worked out at 2.21.

With `CN1CCC[C@@H]1CCO[C@](C)(c1ccccc1)c1ccc(Cl)cc1` [Clemastine fumarate], the “startle response to 20-s acoustic pulses” value was -7.67.

As for `CC(=O)NC[C@H]1CN(c2ccc(N3CCOCC3)c(F)c2)C(=O)O1` [Linezolid], the “startle response to 20-s acoustic pulses” value was found to be 2.02.

With `NC(=O)N1c2ccccc2C=Cc2ccccc21` [Carbamazepine], the “startle response to 20-s acoustic pulses” value stood at 2.54.

On to `CCOc1cc(CC(=O)N[C@@H](CC(C)C)c2ccccc2N2CCCCC2)ccc1C(=O)O` [Repaglinide], for which the “startle response to 20-s acoustic pulses” value is -5.51.

Turning to `O=C1CCc2ccc(OCCCCN3CCN(c4cccc(Cl)c4Cl)CC3)cc2N1` [Aripiprazole], the “startle response to 20-s acoustic pulses” value was -4.17.

In the case of `Nc1nc(Cl)nc2c1ncn2[C@@H]1O[C@H](CO)[C@@H](O)[C@@H]1F` [Clofarabine], the “startle response to 20-s acoustic pulses” value stood at 5.05.

Turning to `COCCc1ccc(OCC(O)CNC(C)C)cc1` (stereo not given) [Metoprolol tartrate], the “startle response to 20-s acoustic pulses” value amounted to 6.66.

For `OC(c1cc(C(F)(F)F)nc2c(C(F)(F)F)cccc12)C1CCCCN1` (stereo not given) [Mefloquine hydrochloride], the “startle response to 20-s acoustic pulses” value is -13.3.

Take `COc1cc2nccc(Oc3ccc(NC(=O)C4(C(=O)Nc5ccc(F)cc5)CC4)cc3)c2cc1OC`: the “startle response to 20-s acoustic pulses” value was -5.31.

As to `CC(C)C(=O)Nc1ccc([N+](=O)[O-])c(C(F)(F)F)c1` [Flutamide], the “startle response to 20-s acoustic pulses” value is -5.19.

In the case of `C[C@H]1O[C@H](O[C@H]2[C@H](O)[C@@H](O)[C@@H](O[C@H]3[C@H](O)[C@@H](O)C(O)O[C@@H]3CO)O[C@@H]2CO)[C@H](O)[C@@H](O)[C@@H]1N[C@H]1C=C(CO)[C@@H](O)[C@H](O)[C@H]1O` (stereo not given in full) [Acarbose], the “startle response to 20-s acoustic pulses” value was -6.81.

Consider `CCCN(CCC)S(=O)(=O)c1ccc(C(=O)O)cc1` [Probenecid], for which the “startle response to 20-s acoustic pulses” value came out at 1.66.

With `Nc1cc(N2CCCCC2)nc(N)[n+]1[O-]` [Minoxidil], the “startle response to 20-s acoustic pulses” value is -2.65.

For the compound `CN(C)C(=N)NC(=N)N` [Metformin hydrochloride], the “startle response to 20-s acoustic pulses” value was -1.12.

Regarding `CN(C)CC/C=C1/c2ccccc2COc2ccc(CC(=O)O)cc21` [Olopatadine hydrochloride], the “startle response to 20-s acoustic pulses” value is 0.514.

For the compound `CC(=O)Nc1ccc(O)cc1` [Acetaminophen], the “startle response to 20-s acoustic pulses” value was -1.63.

Turning to `Cc1nc(-c2ccc(OCC(C)C)c(C#N)c2)sc1C(=O)O` [Febuxostat], the “startle response to 20-s acoustic pulses” value turned out to be 2.71.

`O=C(Nc1c(Cl)cncc1Cl)c1ccc(OC(F)F)c(OCC2CC2)c1` [Roflumilast]: the “startle response to 20-s acoustic pulses” value was 1.99.

Turning to `CC(C)c1nc(CN(C)C(=O)N[C@H](C(=O)N[C@@H](Cc2ccccc2)C[C@H](O)[C@H](Cc2ccccc2)NC(=O)OCc2cncs2)C(C)C)cs1` [Ritonavir], the “startle response to 20-s acoustic pulses” value is 1.92.

As for `CCCC1O[C@@H]2C[C@H]3[C@@H]4CCC5=CC(=O)C=C[C@]5(C)[C@H]4[C@@H](O)C[C@]3(C)[C@]2(C(=O)CO)O1` (stereo not given in full) [Budesonide], the “startle response to 20-s acoustic pulses” value is -5.65.

As for `CCOC(=O)N1CCC(=C2c3ccc(Cl)cc3CCc3cccnc32)CC1` [Loratidine], the “startle response to 20-s acoustic pulses” value turned out to be 14.8.

On to `COc1ccccc1OCCNCC(O)COc1cccc2[nH]c3ccccc3c12` (stereo not given) [Carvedilol], for which the “startle response to 20-s acoustic pulses” value turned out to be 4.96.

For the compound `C[C@@H]1C[C@H]2[C@@H]3CCC4=CC(=O)C=C[C@]4(C)[C@@]3(F)[C@@H](O)C[C@]2(C)[C@@]1(O)C(=O)CO` [Dexamethasone], the “startle response to 20-s acoustic pulses” value was -1.79.
